Measured values taken from PubChem BioAssay (Tox21).
Results filed as inconclusive are left out. A call without a number means that no potency is given here. The source made the active and inactive calls. Calls come from the whole dose curve; as a rule, active = well fitted activation curve with a large enough effect in the repeat runs; inconclusive = weak or mixed curves; inactive = flat fitted curve, though single readings scatter.

Experiment: A CellTox Green Cytotoxicity Assay to monitor cytotoxicity in HEK293 cells - 16 hour (AID 1224888); note: nearly all actives have a fitted effect of over 35% in size
Details: CellTox Green fluorescence; series mostly up to 76.8 µM; activity change: at the top concentration
Source text: National Center for Advancing Translational Sciences [NCATS]
NIH Chemical Genomics Center [NCGC]
U.S. Environmental Protection Agency [EPA]
National Institutes of Environmental Health Sciences [NIEHS]
National Toxicology Program [NTP]
Cell-based models are critical for drug discovery. Determining the natural cytotoxic effects resulting from test compounds is an essential research activity. A CellTox Green Cytotoxicity Assay to monitor cytotoxicity in real time of continues cell culture during 40 hours of the compound treatment was used to screen Tox21 10K library compounds in Hek293 cells. CellTox Green Cytotoxicity Assay is a nonlytic, homogeneous, biofluorescent method to measure cytotoxicity in cell culture after experimental manipulation. The assay system uses a proprietary asymmetric cyanine dye that is excluded from viable cells but preferentially stains the dead cell's DNA. […] Viable cells produce no appreciable increases in fluorescence. Therefore, the fluorescence signal produced by the binding interaction with dead cell DNA is proportional to cytotoxicity.
The mixture of Hek293 cell suspension and reagents were dispensed at 600cells/6 ul/well in 1536-well tissue culture treated black solid bottom plates using a Multidrop dispenser. After the assay plates were incubated at a 37 C/5% CO2 incubator for 5 hours, 23 nL of compounds dissolved in DMSO, positive and negative controls was transferred to the assay plate by a pintool work station. The plates were incubated at 37 C for 40 hours. The fluorescence intensity were measured at 0h, 8h, 16h, 24h, 32h and 40h time points using ViewLux plate reader during compound treatment.
With `CCNc1ccccc1` the Potency was “inactive”.
With `Cc1ccc2ncccc2c1` the Potency was “inactive”.
For `CC1(C)OC[C@@H]2O[C@@]3(C(=O)O)OC(C)(C)O[C@H]3[C@@H]2O1`, the Potency was “inactive”.
For `C=Cc1ccc(C)cc1`, the Potency was “inactive”.
With `CCOC(=O)n1ccn(C)c1=S` the Potency was “inactive”.
With `NCCCCCCN` the Potency was “inactive”.
For `COc1ccc(OC)cc1`, the Potency was “inactive”.
In the case of `C=C(C)C(=O)OCC(C)C`, the Potency is reported as “inactive”.
In the case of `C[C@]12CC[C@@H]3c4ccc(O)cc4CC[C@H]3[C@@H]1C[C@@H](O)[C@@H]2O`, the Potency is reported as “inactive”.
In the case of `CNC(=O)Oc1ccc2c(c1)[C@]1(C)CCN(C)[C@@H]1N2C`, the Potency is reported as “inactive”.
With `O=C(O)Cn1c(=O)n(Cc2ccc(Br)cc2F)c(=O)c2ccc(Cl)cc21` the Potency was “inactive”.
In the case of `c1ccc(Oc2ccccc2)cc1`, the Potency is reported as “inactive”.
For `CN1C(=O)CC[C@H]1c1cccnc1`, the Potency was “inactive”.
For `C=CCCCCCCCCC(=O)O`, the Potency was “inactive”.
In the case of `COCCCN`, the Potency is reported as “inactive”.
For `COc1ccccc1OCC(O)CO` (stereo not given), the Potency was “inactive”.
In the case of `COc1ccc([N+](=O)[O-])cc1N`, the Potency is reported as “inactive”.
In the case of `CC(O)CC(C)(C)O` (stereo not given), the Potency is reported as “inactive”.
With `OCc1ccccc1` the Potency was “inactive”.
With `CC1(C)S[C@@H]2[C@H](NC(=O)COc3ccccc3)C(=O)N2[C@H]1C(=O)O` the “activity change” value was 15.2% (inactive).
In the case of `O=C(O)CCCCCCCCC(=O)O`, the Potency is reported as “inactive”.
With `CCOC(=O)c1ccc(N)cc1` the Potency was “inactive”.
For `CC(C)(C#N)c1cc(Cn2cncn2)cc(C(C)(C)C#N)c1`, the Potency was “inactive”.
In the case of `C=C(C)CNCC`, the Potency is reported as “inactive”.
In the case of `CSc1ccc(Cl)cc1`, the Potency is reported as “inactive”.
For `CCCCC(C=O)CC` (stereo not given), the Potency was “inactive”.
In the case of `CC(CCO)CC(C)(C)C` (stereo not given), the Potency is reported as “inactive”.
In the case of `CC(=O)CC(C)(C)O`, the Potency is reported as “inactive”.
For `COC(=O)c1cccnc1`, the Potency was “inactive”.
For `O=c1[nH]cnc2[nH]ncc12`, the Potency was “inactive”.
With `CC(C)CCCCCCCOC(=O)CCCCC(=O)OCCCCCCCC(C)C` the Potency was “inactive”.
With `CN(C)c1ccc(O)c2c1C[C@H]1C[C@H]3[C@H](N(C)C)C(=O)C(C(N)=O)=C(O)[C@@]3(O)C(=O)C1=C2O` the Potency was “inactive”.
For `c1ccc2c(c1)Cc1ccccc1-2`, the Potency was “inactive”.
With `O=C(O)c1ccc(C(=O)O)c(C(=O)O)c1` the Potency was “inactive”.
With `CCCCCCCCCCN` the Potency was “inactive”.
For `CC(C)=CCl`, the Potency was “inactive”.
For `NC(=S)NNC(N)=S`, the Potency was “inactive”.
In the case of `N#Cc1ccccc1`, the Potency is reported as “inactive”.
With `Clc1ccccn1` the Potency was “inactive”.
For `O=C(O)c1ccc(S(=O)(=O)N(Cl)Cl)cc1`, the Potency was “inactive”.
